Measured values reported in PubChem BioAssay (NCI).
The panel holds about 83,000 compounds, 20% with a hit somewhere; the sample as a whole holds those more often.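 For each line, cells grew in 96-well plates with the test compound present at a single concentration for 48 hours.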 Calls of active or inactive are those of the source. The calls were made as follows: active = growth percent below 10; inactive = the rest.

How the values were obtained:
Test in all cases: NCI-60 one-dose screen, 48 h (100 = growth as untreated, 0 = no growth, -100 = all killed)
Conditions in all cases: 10 µM unless noted
HCT-15 colon = system: HCT-15 colon
HT29 colon = system: HT29 colon
SNB-75 CNS = system: SNB-75 CNS
SNB-19 CNS = system: SNB-19 CNS
U251 CNS = system: U251 CNS
PC-3 prostate = system: PC-3 prostate
SK-MEL-5 melanoma = system: SK-MEL-5 melanoma
UACC-62 melanoma = system: UACC-62 melanoma
LOX IMVI melanoma = system: LOX IMVI melanoma
SK-MEL-28 melanoma = system: SK-MEL-28 melanoma
SK-MEL-2 melanoma = system: SK-MEL-2 melanoma
EKVX NSCLC = system: EKVX NSCLC
SN12C renal = system: SN12C renal
UO-31 renal = system: UO-31 renal
TK-10 renal = system: TK-10 renal
ACHN renal = system: ACHN renal
CAKI-1 renal = system: CAKI-1 renal
A498 renal = system: A498 renal
CCRF-CEM leukemia = system: CCRF-CEM leukemia
MOLT-4 leukemia = system: MOLT-4 leukemia

Measured: growth

CCOC(=O)C1=C(c2ccccc2)N=C2N(c3ccccc3)N=C(C(C)=O)N2C1c1ccc(Br)cc1 (stereo not given)
inactive: HCT-15 colon 92.2% | HT29 colon 85.1% | SNB-75 CNS 85.8% | SNB-19 CNS 88.7% | U251 CNS 98% | PC-3 prostate 77.6% | SK-MEL-5 melanoma 94% | UACC-62 melanoma 72.4% | LOX IMVI melanoma 95.4% | SK-MEL-28 melanoma 99.9% | SK-MEL-2 melanoma 90.3% | EKVX NSCLC 93.9% | SN12C renal 90% | UO-31 renal 72.7% | TK-10 renal 109% | ACHN renal 93.3% | CAKI-1 renal 87.1% | A498 renal 42.9% | CCRF-CEM leukemia 87.7% | MOLT-4 leukemia 93.6%

CCN(CC)CCCNC(=O)c1c2c(n3ccccc13)C(=O)c1ncccc1C2=O
inactive: SK-MEL-28 melanoma 22.8% | CAKI-1 renal 11.8%
active: HCT-15 colon -73.6% | HT29 colon -28.5% | SNB-75 CNS -87.2% | SNB-19 CNS -71.3% | U251 CNS -83.8% | PC-3 prostate -19.8% | SK-MEL-5 melanoma -99.2% | UACC-62 melanoma -53.8% | LOX IMVI melanoma -71.2% | SK-MEL-2 melanoma -55.3% | EKVX NSCLC -84.5% | SN12C renal -56% | UO-31 renal -19.8% | TK-10 renal -0.124% | ACHN renal -34.5% | A498 renal -73% | CCRF-CEM leukemia -36.2% | MOLT-4 leukemia -40.6%

CCOC(=O)c1cnc2sc(-c3ccc(OC)cc3)nc2c1Cl
inactive: HCT-15 colon 92.9% | HT29 colon 116% | SNB-75 CNS 94.7% | SNB-19 CNS 104% | U251 CNS 103% | PC-3 prostate 104% | SK-MEL-5 melanoma 84.2% | UACC-62 melanoma 88.7% | LOX IMVI melanoma 86.8% | SK-MEL-28 melanoma 99% | SK-MEL-2 melanoma 102% | EKVX NSCLC 90.4% | SN12C renal 102% | UO-31 renal 78.8% | TK-10 renal 145% | ACHN renal 105% | CAKI-1 renal 95% | A498 renal 86.8% | CCRF-CEM leukemia 96.4% | MOLT-4 leukemia 97.3%

C#Cc1c(I)n(C2OC(CO[Si](C)(C)C(C)(C)C)C3OC(C)(C)OC32)c(=O)[nH]c1=O (stereo not given)
active: HCT-15 colon -9.25% | U251 CNS 3.76% | PC-3 prostate -61.1% | LOX IMVI melanoma -80.6% | SK-MEL-28 melanoma -56.7% | UO-31 renal -77.3% | TK-10 renal -62.3% | CCRF-CEM leukemia -29.7% | MOLT-4 leukemia -25.5%
inactive: HT29 colon 38.6% | SNB-75 CNS 86.8% | SNB-19 CNS 94.2% | SK-MEL-5 melanoma 96.6% | UACC-62 melanoma 82.1% | SK-MEL-2 melanoma 59.9% | EKVX NSCLC 96.7% | SN12C renal 89.7% | ACHN renal 49.7% | CAKI-1 renal 74.2% | A498 renal 102%

c1ccc2[nH]c(-c3ccc(-c4nccc5c4[nH]c4ccccc45)cc3)nc2c1
inactive: HCT-15 colon 38.7% | SNB-75 CNS 64.9% | SNB-19 CNS 55.1% | U251 CNS 24.2% | PC-3 prostate 85.7% | SK-MEL-5 melanoma 62.6% | LOX IMVI melanoma 10.8% | SK-MEL-28 melanoma 61.3% | SK-MEL-2 melanoma 47.3% | EKVX NSCLC 81.2% | SN12C renal 60.9% | UO-31 renal 89.2% | TK-10 renal 73.5% | ACHN renal 71.7% | CAKI-1 renal 81.9% | A498 renal 68.7% | CCRF-CEM leukemia 11.1% | MOLT-4 leukemia 77.1%
active: HT29 colon 4.38% | UACC-62 melanoma -24%

O=C1/C(=C/c2ccc(Br)cc2)COc2ccc(O)cc21
inactive: HCT-15 colon 42.5% | HT29 colon 28.9% | SNB-75 CNS 92.7% | SNB-19 CNS 87.3% | U251 CNS 57% | PC-3 prostate 77.4% | SK-MEL-5 melanoma 96% | UACC-62 melanoma 79.3% | SK-MEL-28 melanoma 97.7% | SK-MEL-2 melanoma 107% | EKVX NSCLC 98.5% | SN12C renal 73.3% | UO-31 renal 47.9% | TK-10 renal 99.1% | ACHN renal 86.7% | CAKI-1 renal 80.1% | A498 renal 103% | MOLT-4 leukemia 16.6%
active: LOX IMVI melanoma -1.48% | CCRF-CEM leukemia 1.32%

CCOC(=O)CC1CSC(N/N=C(/C)c2cccc(C(F)(F)F)c2)=N1 (stereo not given)
inactive: HCT-15 colon 93.8% | HT29 colon 94.3% | SNB-75 CNS 98.3% | SNB-19 CNS 106% | U251 CNS 98.4% | PC-3 prostate 97.8% | SK-MEL-5 melanoma 105% | UACC-62 melanoma 97.1% | LOX IMVI melanoma 104% | SK-MEL-28 melanoma 107% | SK-MEL-2 melanoma 123% | EKVX NSCLC 89.3% | SN12C renal 103% | UO-31 renal 80.2% | TK-10 renal 95.8% | ACHN renal 106% | CAKI-1 renal 91.6% | A498 renal 97.4% | CCRF-CEM leukemia 104% | MOLT-4 leukemia 95.8%

COc1ccc(C(=O)/C=C/Nc2cc(-c3ccccc3)nn2-c2ccccc2)cc1
inactive: HCT-15 colon 88.1% | HT29 colon 99.4% | SNB-75 CNS 94% | SNB-19 CNS 92% | U251 CNS 93.2% | PC-3 prostate 86.8% | SK-MEL-5 melanoma 93% | UACC-62 melanoma 72.2% | LOX IMVI melanoma 92.9% | SK-MEL-28 melanoma 99.5% | SK-MEL-2 melanoma 101% | EKVX NSCLC 89.4% | SN12C renal 94.5% | UO-31 renal 79.3% | TK-10 renal 84.2% | ACHN renal 99% | CAKI-1 renal 94.3% | A498 renal 78% | CCRF-CEM leukemia 84.2% | MOLT-4 leukemia 85.4%
